Laboratory results published in PubChem BioAssay (NCATS).
Inconclusive results are not listed. Unmarked numbers belong to inactive results. Active and inactive are the calls of the source. The call rests on the fitted dose curve.

Test: Validation screen for inhibitors of Lassa infection (AID 463096)
Details: Lassa virus infection, cell-based; series mostly up to 46.1 µM; activity change, negative = inhibition: at the top concentration
On the % scale 0 is the no-effect control and ±100 the full control effect.

First: Cc1nc2ccccn2c(=O)c1CCN1CCC(C(=O)c2ccc(F)cc2)CC1
Second: O=C1NCC2(CCN(CCc3ccccc3)CC2)O1
The “activity change, negative = inhibition” value of the first is lower: 7.37% for the first, 13.4% for the second.

Compared with `C1COC(NC(C2CC2)C2CC2)=N1`, `COc1ccc(C2CNC(=O)C2)cc1OC1CCCC1` (stereo not drawn) is lower in “activity change, negative = inhibition” value: 9.01% for the first, -12.8% for the second.

First: O=c1[nH]c(=O)n([C@H]2C[C@H](O)[C@@H](CO)O2)cc1Br
Second: COC(=O)[C@@H]1[C@H]2C[C@H]3c4[nH]c5ccccc5c4CCN3C[C@@H]2CC[C@@H]1O
The “activity change, negative = inhibition” value of the first is lower: -3.79% for the first, 40.8% for the second.

Going from `NCCCCCC(=O)O` to `O=C(O)CCCCCCCC(=O)O`, the “activity change, negative = inhibition” value falls from 5.4% to -2.96%.

First: NC1CCN(c2cccc(Cl)n2)CC1
Second: Clc1cccc(Cl)c1NC1=NCCN1
The “activity change, negative = inhibition” value of the first is lower: 0.92% for the first, 34.1% for the second.

Compared with `CCO/C([O-])=N/c1c[n+](N2CCOCC2)no1`, `CC1COc2c(N3CCN(C)CC3)c(F)cc3c(=O)c(C(=O)O)cn1c23` (stereo not drawn) is lower in “activity change, negative = inhibition” value: 26.3% for the first, 11.9% for the second.

Compared with `CCCCCCCCCCCCCCCC(=O)NCCO`, `NCCCNCCSP(=O)(O)O` is higher in “activity change, negative = inhibition” value: 8.36% for the first, 25.6% for the second.

Compared with `CCN(CC)CCNC(=O)c1ccc(N)cc1`, `CCN(CC)CCOC(=O)c1ccc(N)cc1` is higher in “activity change, negative = inhibition” value: -23.2% for the first, -0.093% for the second.

First: C=CC(N)CCC(=O)O (stereo not drawn)
Second: NC/C=C/C(=O)O
The “activity change, negative = inhibition” value of the first is higher: 29.7% for the first, 1.59% for the second.

First: CCCNC(C)C(=O)Nc1ccccc1C (stereo not drawn)
Second: Cc1ccc(Cl)c(Nc2ccccc2C(=O)O)c1Cl
The “activity change, negative = inhibition” value of the first is lower: -7.81% for the first, 6.77% for the second.

Going from `CC(CCc1ccc(O)cc1)NCCc1ccc(O)c(O)c1` (stereo not drawn) to `COc1ccc2cc([C@H](C)C(=O)O)ccc2c1`, the “activity change, negative = inhibition” value rises from -20.3% to 24.7%.

First: N[C@@H](COP(=O)(O)O)C(=O)O
Second: NC(Cc1ccc(Cl)cc1)C(=O)O (stereo not drawn)
The “activity change, negative = inhibition” value of the first is higher: 11.7% for the first, 1.64% for the second.

First: NC(=O)N1c2ccccc2C=Cc2ccccc21
Second: COc1cc(-c2ccc(=O)[nH]n2)ccc1OC(F)F
The “activity change, negative = inhibition” value of the first is higher: 1.31% for the first, -6.14% for the second.

Going from `CC[N+](CC)(CC)CCOc1cccc(OCC[N+](CC)(CC)CC)c1OCC[N+](CC)(CC)CC` to `CCN(CC)CC#CCOC(=O)C(O)(c1ccccc1)C1CCCCC1` (stereo not drawn), the “activity change, negative = inhibition” value falls from 27.1% to -15.2%.

Going from `NCCS(=O)(=O)O` to `C[N+](C)(C)CCOC(N)=O`, the “activity change, negative = inhibition” value falls from -2.5% to -10%.

Compared with `Cn1c(=O)c2[nH]cnc2n(C)c1=O`, `Cc1nnc(SCC2=C(C(=O)O)N3C(=O)[C@@H](NC(=O)Cn4cnnn4)[C@H]3SC2)s1` is lower in “activity change, negative = inhibition” value: 17.8% for the first, 6.43% for the second.

With `C[N+](C)(C)CCCCCC[N+](C)(C)C` the outcome was “inactive”.
